Rows were chosen to be rich in hits. Some 4.6% of all compounds tested hit in one or more screens of this group.
TRHR agonist: qHTS for Small Molecule Agonists and Allosteric Enhancers of Human TRH Receptor: Primary Screen for Agonists. Thyrotropin-releasing hormone receptor (Homo sapiens), P34981. TRHR cells, calcium flux fluo-8, FDSS agonist mode. activation, % at 2 µM. hit rate 0.18% among 360,000; further: 0% is about no effect
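TRHR-expressing cells loaded with fluo-8 calcium dye; 23 nL library compound pin-transferred, kinetic FDSS fluorescence (Ex 480/Em 530) recorded about 180 s for agonist-induced calcium release, before a 10 nM TRH EC20 addition for potentiator mode.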
D1 ag: Allosteric Agonists of the Human D1 Dopamine Receptor: qHTS; HEK293 T-REx D1 cells, calcium flux, agonist mode; activation, % at 2 µM; hit rate 1% among 360,000; further: 0% is about no effect
Target sequence (P21728 whole entry, looked up): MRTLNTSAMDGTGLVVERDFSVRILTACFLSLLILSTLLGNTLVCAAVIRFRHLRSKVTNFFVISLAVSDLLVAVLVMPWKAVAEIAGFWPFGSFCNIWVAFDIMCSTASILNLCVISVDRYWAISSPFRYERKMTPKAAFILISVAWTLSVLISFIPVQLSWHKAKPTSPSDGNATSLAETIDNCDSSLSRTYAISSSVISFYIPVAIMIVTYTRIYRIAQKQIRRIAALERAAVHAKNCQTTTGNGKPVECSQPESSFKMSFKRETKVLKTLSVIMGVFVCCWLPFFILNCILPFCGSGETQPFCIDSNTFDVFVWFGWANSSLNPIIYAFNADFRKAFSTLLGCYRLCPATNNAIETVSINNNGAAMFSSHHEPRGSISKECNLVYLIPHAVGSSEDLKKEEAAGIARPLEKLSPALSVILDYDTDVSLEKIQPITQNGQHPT
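Inducible HEK293 T-REx D1 cells, force-coupled to calcium signalling, were plated at 4000 cells/well with tetracycline and held overnight at 30 C. After no-wash calcium dye loading, compound-evoked calcium rise over 180 s flagged agonists.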
TRHR PAM: qHTS for Small Molecule Agonists and Allosteric Enhancers of Human TRH Receptor: Primary Screen for Enhancers | hit rate 0.66% among 360,000 | enhancement, % at 2 µM | TRHR cells, fluo-8 calcium fluorescence, EC20 TRH enhancement | AID 493056, 2011; in the data active means enhancement above about 30%; further: 0% is about no effect
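Enhancer read-out: after compound pinning and an initial kinetic agonist-mode read, an EC20 of TRH (10 nM final) was injected and fluo-8 calcium signal (Ex 480/Em 530) followed at 1 s/cycle for 100 cycles in TRHR-expressing cells.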
D1 potentiator: Potentiators of Human D1 Dopamine Receptor: qHTS; HEK293 TREx D1 cells, calcium flux, dopamine EC20 potentiation; potentiation, % at 10 µM; hit rate 0.036% among 360,000; in the data active means potentiation above about 30%; further: 0% is about no effect
D1 antag: Antagonist of Human D 1 Dopamine Receptor: qHTS. D(1A) dopamine receptor (Homo sapiens), P21728. HEK293 TREx D1 cells, calcium flux, dopamine EC80; stronger effect = lower value. activity change, negative = inhibition, % at 10 µM. hit rate 3.2% among 360,000; in the data active means activity change below about -30%; further: on the % scale 0 is the no-effect control and ±100 the full control effect
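Cells carrying a force-coupled, tetracycline-inducible human D1 receptor report calcium flux. Each well gets a 10 s baseline, compound with 180 s monitoring, then an EC80 dopamine stimulus with a second 180 s kinetic read.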
* hit, by the source's call; nt = no result shown. Unless noted, no stated cut-off is given here; in the data, active means activation above about 30%; inactive means the rest.

SMILES	TRHR agonist	D1 ag	TRHR PAM	D1 potentiator	D1 antag
Cn1c(C(=O)O)c(S(=O)(=O)c2ccc(Cl)cc2)c2ccccc21	0.7	3.7	1.0	-4.5	-22.2
COc1ccc(-n2ncc(S(=O)(=O)c3ccccc3)c2-c2ccc(Cl)cc2)cc1	-0.1	9.6	1.4	-4.2	-44.0*
CCOC(=O)c1cc2c(ccn2C)n1CC(=O)N(Cc1ccccc1)c1ccc(F)cc1	0.5	1.6	3.1	0.2	-36.8*
COc1ccc(CC(=O)N2CCN=C2SC)cc1	0.5	2.9	0.6	nt	-79.0*
C=CCN1C(=O)/C(=C/C=C2/N(CC)c3ccc(S(=O)(=O)N(C)C)cc3N2CC)SC1=S	44.6*	117.8*	8.5	-3.2	7.8
CC(=O)c1ccc(Nc2cc(C)nc3nc(Cc4ccc(Cl)cc4)nn23)cc1	-2.1	3.1	2.0	0.2	-11.3
CCOc1ccc(NC(=S)NC(=O)c2c(Cl)c(C)nn2C)c([N+](=O)[O-])c1	-0.2	0.4	-4.3	-0.4	-7.2
Cc1nc(Nc2ccccc2)sc1C(=O)c1ccc(F)cc1	-0.3	-0.4	1.0	-3.4	-5.8
CCOC(=O)Cc1ccc(NC(=O)N(C(C)C)C2CCN(C(C)=O)CC2)cc1	0.0	4.9	4.5	5.8	6.4
CCc1nc(SCC(=O)Nc2ccccc2C(=O)OC)n[nH]1	0.3	-0.5	4.1	3.6	-5.8
COc1ccc(CCNC(=O)C2CCN(S(=O)(=O)c3ccc(OC)c(OC)c3)CC2)cc1OC	-0.2	0.5	6.6	-1.7	-7.9
CSc1ccc(NC(=O)NCCCN2CCN(c3ccccc3F)CC2)cc1	0.7	37.0*	-0.7	-4.0	-72.9*
COc1ccccc1CNC(=O)Cc1csc2nc(-c3ccccc3)cn12	-0.1	-1.6	-1.7	-3.0	-35.5*
c1cc2c(cc1C1CCCCC1)c1c3n2CCCNC3CCC1 (stereo unspecified)	-1.2	122.2*	-1.9	17.9	-7.1
N=c1n(Cc2ccc(Cl)cc2)c2ccccc2n1CC(O)COc1ccccc1 (stereo unspecified)	1.5	68.1*	5.6	-2.6	-6.3
CCCC(=O)C1=C(O)C(C(=O)OC)C(C)(C)CC1=Nc1ccccc1 (stereo unspecified)	-0.5	1.3	-3.7	-2.8	-45.7*
O=C(NCCCN1CCN(c2ccccc2)CC1)C1CCCN(c2ncnc3c2nc2n3CCCCC2)C1 (stereo unspecified)	-0.4	0.7	1.7	-18.7	-30.4*
COc1ccc(OC)c(C(c2nnnn2CCc2ccccc2)N2CCN(c3ccccc3)CC2)c1 (stereo unspecified)	22.6	3.4	-6.4	-8.1	9.0
COc1cccc(CNC(=O)CN2C(=O)CCn3nc(-c4cn(C)c5ccccc45)cc32)c1OC	0.0	-1.0	4.6	1.7	3.7
CC(=O)N1CCN(c2nc(N)c(C#N)c(CC#N)c2C#N)CC1	0.9	1.9	1.0	-11.3	-65.1*
C(=C\c1nccc2c1[nH]c1ccccc12)/c1ccccc1	-0.3	0.1	20.2	7.3	-36.9*
COc1ccc(/C=N/Nc2ncnc3c2[nH]c2ccccc23)c(OC)c1OC	-0.3	4.6	-4.2	-2.5	-4.9
COc1ccc(N2CCN(C(c3cc(OC)ccc3OC)c3nnnn3Cc3ccco3)CC2)cc1 (stereo unspecified)	-0.5	1.8	38.6*	-0.9	1.2
Cc1oc2ccc(O)c(CN3CCCCCC3)c2c1C(=O)Nc1cccc(C(F)(F)F)c1	-0.9	28.0	7.0	-0.3	-19.4
CCC(=O)c1ccc(OCC(O)CNC(C)c2ccccc2)cc1 (stereo unspecified)	1.1	6.8	-0.5	4.5	5.2
CCn1cc(C(=O)O)c(=O)c2cc(F)c(N3CCNCC3)cc21	-0.6	-0.7	5.6	-5.4	-48.2*
Cn1cccc1/C=N/n1c(-c2ccc(Cl)cc2Cl)n[nH]c1=S	3.2	43.9*	2.0	-2.4	2.9
Cn1nnnc1Sc1ncnc2scc(-c3cccc(C#N)c3)c12	-0.9	0.9	-4.5	-3.3	-1.0
